Rows were chosen to be rich in hits. Some 3.5% of all compounds tested hit in one or more screens of this group.
MBD2 DNA inh: blocks human MBD2 binding to methylated DNA; 370,000 compounds, 0.31% hits; AID 686964; inhibition, % at 4.4 µM; Q9UBB5; TR-FRET, MBD2 binding to methylated oligonucleotide; in the data active = inhibition above about 13%
DNMT1 inh: inhibitors of human DNMT1; DNMT1 molecular beacon, Hinp1I cleavage, fluorescence; P26358; inhibition (reported as % activation of signal), % at 10 µM; AID 588458; 360,000 compounds, 0.83% hits; in the data active = inhibition above about 50%
UHRF1 MBD2 ctr: blocks human UHRF1 binding to methylated DNA; Q96T88; inhibition, % at 4.4 µM; AID 687016; 370,000 compounds, 0.75% hits; UHRF1 binding to methylated oligo, TR-FRET; in the data active = inhibition above about 21%;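 also: UHRF1 SRA domain binding a hemimethylated CpG hairpin DNA probe; 0% = median of test compound wells and 100% = reference inhibitor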
PG9 Ab binder: PG9 antibody binding by small molecule. inhibition, % at 6.7 µM. 360,000 compounds, 0.43% hits. AID 624416. TR-FRET gp120-PG9 antibody binding; in the data active = inhibition above about 8.5%
LEDGF integ inh: blocks HIV-1 LEDGF/p75-dependent DNA integration | TR-FRET IN-LEDGF/p75 DNA integration, Eu/Cy5 | inhibition, % at 3.7 µM | 370,000 compounds, 0.64% hits | AID 743269;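 active = inhibition above the screen-wide mean plus 3 SD, cut at about 13% in these data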;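 also: signal is the Cy5 over europium emission ratio at 671 and 618 nm; 0% = plate median of compound wells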
rCAG RNA binder: molecules binding r(CAG) RNA repeats | r(CAG) RNA repeat, TO-PRO-1 dye displacement fluorescence | inhibition, % at 3 µM | 370,000 compounds, 1.3% hits;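 active = inhibition above the plate cutoff, the mean of all test compounds on that plate plus 3 SD, cut at about 35% in these data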;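 also: 0% = DMSO alone and 100% = 100 µM mitoxantrone as full dye displacement; higher means more dye released from RNA so lower well fluorescence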
IN multimer act: HIV-1 integrase multimerization activation, counter-screen | shares compounds with LEDGF integ inh | TR-FRET HIV-1 integrase multimerization, biochemical | activation, % at 7.7 µM | 2,000 compounds, 17% hits; in the data active = activation above about 8.9%
TRFRET interf: TR-FRET optical interference, LEDGF/p75 integration counter-screen | shares compounds with LEDGF integ inh | TR-FRET optical interference counterscreen, HIV-1 IN multimerization | inhibition, % at 7.7 µM | 2,000 tested, under 10 active;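 active = inhibition above the mean over all tested compounds plus 3 SD, which no compound reached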;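 also: 0% = integrase with antibodies and DMSO and 100% = antibodies without integrase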
LEDGF integ conf: LEDGF/p75-dependent HIV-1 integration inhibition, confirmation; inhibition, % at 3.7 µM; 2,000 compounds, 36% hits; TR-FRET LEDGF/p75-dependent HIV-1 integration, biochemical; AID 1053136; shares compounds with LEDGF integ inh; in the data active = inhibition above about 14%
Numbers without * were called inactive; x = not tested or not shown.

SMILES	MBD2 DNA inh	DNMT1 inh	UHRF1 MBD2 ctr	PG9 Ab binder	LEDGF integ inh	rCAG RNA binder	IN multimer act	TRFRET interf	LEDGF integ conf
NC(=O)C1CCCN(CC(O)COCc2ccc(Cl)cc2)C1 (configuration not stated)	1	11	-3	-1	78*	-1	1	-2	-2
Cn1cc(Br)c(NS(=O)(=O)c2ccc(Cl)s2)n1	1	0	1	2	25*	-1	1	-4	-4
O=C(CSc1nnnn1-c1cccc2ccccc12)N1CCOCC1	-1	2	4	-3	5	0	x	x	x
Cc1ccc(NC2c3ncccc3C(=O)N2Cc2ccco2)c(C)c1 (configuration not stated)	2	3	12	1	20*	-2	0	-2	6
CN1C(=O)C(N=Nc2ccc([N+](=O)[O-])cc2)SC1=S (configuration not stated)	-8	-12	3	-4	-5	5	x	x	x
CN1c2ccccc2C(C)(C)C12C=Nc1c(cc(N3CCOCC3)c3ccccc13)O2 (configuration not stated)	-7	-13	8	-3	14*	8	2	-6	-1
Cc1ccc(C=Nn2c(-c3n[nH]c4c3CCC4)n[nH]c2=S)o1	2	x	0	x	-4	7	x	x	x
O=C(O)CCCC[C@@H]1SC[C@@H]2NC(=O)N[C@@H]21	5	5	1	-1	93*	7	2	-8	96*
Cc1nc(NS(=O)(=O)c2ccccc2)sc1NC(=O)Nc1ccccc1	-2	1	1	-8	-3	23	x	x	x
CCOc1ccc2nc(SCC(=O)N(CC(C)C)c3c(N)n(CC(C)C)c(=O)[nH]c3=O)[nH]c2c1	-1	6	-2	0	-2	2	x	x	x
Nc1ccccc1SCC(=O)Nc1ccc(N2CCOCC2)cc1	-4	-1	-5	-3	18*	1	2	-10	1
C=CCN1C(=O)[C@@H](CC(=O)NCCCN2CCCC2=O)[C@]2(C(=O)OC)CCCCC=C12	-1	x	4	x	5	2	x	x	x
COc1ccc(NC(=O)N[C@@H](CCSC)C(=O)O)cc1Cl	-3	0	-1	-1	81*	2	-2	13	2
CCOc1ccc(S(=O)(=O)NCCCn2ccnc2)cc1	2	0	0	-2	0	3	x	x	x
O=c1[nH]c(-c2ccccc2)nn1-c1ccc(Br)cc1Br	2	1	-3	2	26*	-1	1	-4	5
Cc1cc(NS(=O)(=O)c2ccc(NC(=O)CSc3nnc(-c4ccncc4)n3Cc3ccco3)cc2)nc(C)n1	6	x	7	x	36*	17	1	-5	-9
Nc1nc(-c2ccco2)cs1	4	-4	3	1	6	1	x	x	x
NC(=O)CC(NC(=O)Cc1cccc2ccccc12)c1ccc(NC2CCCC2)c([N+](=O)[O-])c1 (configuration not stated)	4	16	5	2	1	11	x	x	x
C[C@H]1C2CC(OC(=O)Nc3cccc(Cl)c3)C(C2)[C@H]2CCCCN21 (some centres not stated)	2	x	0	x	-4	5	x	x	x
Cc1ccccc1NC1=C/C(=N\S(=O)(=O)c2ccc(C(=O)O)cc2)c2ccccc2C1=O	-9	72*	-1	-6	40*	32	0	-1	74*
COc1ccc(-c2sc3ccccc3c2-c2ccc(O)cc2)cc1	3	-38	-2	0	1	8	x	x	x
CC(=O)N1c2ccc(S(=O)(=O)NCCC(=O)Nc3ccc(C)c(Cl)c3)cc2CC1C (configuration not stated)	-2	-3	1	2	-1	7	x	x	x
